Bioassay records as filed in PubChem.
HEK293 tox: qHTS of GLP-1 Receptor Inverse Agonists: Cytotox Screen | HEK293 cAMP-luciferase reporter cells, luminescence, 24 h | Potency, µM (titrated, usually from 38.3 µM), without a hit: at the top dose activity change, negative = inhibition, usual class: inhibitors | actives 0.13% (n = 410,000);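 further: loss of luciferase light is scored as toxicity; potency means the concentration at half of the fitted maximal effect; on the % scale 0 is the no-effect control and ±100 the full control effect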
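Luminescence readout: signal drop marks cytotoxicity. Plated cells grew 12 h at 37 °C, 5% CO2, received 23 nL compound for 24 h, then got luciferase reagent, read after 12 min at RT.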
GLS inhibitor: qHTS for Inhibitors of Glutaminase (GLS) | Potency, µM (highest dose often 45.5 µM), for inactives: top-dose activity change, negative = inhibition, usual class: inhibitors | actives 0.21% (n = 410,000) | GLS enzymatic activity, qHTS titration | AID 624170, 2012 | Glutaminase kidney isoform, mitochondrial (Homo sapiens), O94925; further: potency means the concentration at half of the fitted maximal effect; on the % scale 0 is the no-effect control and ±100 the full control effect
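Coupled fluorescence readout: glutamate oxidase/HRP/Amplex Red detect glutamate formed by hKGA from L-glutamine (1 mM solution added). Buffer 45 mM KH2PO4 pH 8.2, 0.02% Tween-20; reads at t0 and 30 min RT.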
hERG WT inh: qHTS for Inhibitors of KCHN2 3.1: Wildtype qHTS; activity change, % at 1.84 µM; actives 0.37% (n = 340,000); Voltage-gated inwardly rectifying potassium channel KCNH2 (Homo sapiens), Q12809; U2OS, BacMam KCNH2, thallium flux FluxOr; stronger effect = lower value; AID 720551, 2013;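 active means maximum activity change below -70%; inconclusive means maximum activity change between -70% and -50%; inactive means maximum activity change above -50%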; further: on the % scale 0 is the no-effect control and ±100 the full control effect
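U2OS cells transduced with wild-type KCNH2 virus are loaded with FluxOr dye for 45 min, and thallium flux is measured in kinetic reads before and after stimulation buffer. Rate constants are normalized to DMSO controls.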
KCNH2 3.1 block: qHTS for Inhibitors of KCHN2 3.1: Mutant qHTS; actives 0.95% (n = 340,000); AID 720553, 2013; activity change, % (tested at about 1.8 µM); Potassium voltage-gated channel subfamily H member 2, brain isoform KCNH2 3.1 (human); U2OS KCNH2 3.1, thallium flux FluxOr; stronger effect = lower value;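 active means maximum activity change below -70%; inconclusive means maximum activity change from -70% to -50%; inactive means maximum activity change above -50%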;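 further: thallium influx rate constant from kinetic fluorescence after stimulation buffer; on the % scale 0 is the no-effect control and ±100 the full control effect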
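Measured as rate of thallium-driven FluxOr signal in transduced U2OS cells carrying the 3.1 channel, read kinetically for 2 min upon stimulation; values are rate constants scaled to DMSO control wells.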
GLP1R inv ag: qHTS of GLP-1 Receptor Inverse Agonists (Inhibition Mode); Glucagon-like peptide 1 receptor (Homo sapiens), P43220; HEK293 GLP-1R CRE-luciferase, luminescence, 24 h; GLP-1R form is constitutively active; Potency, µM (top dose mostly 38.3 µM), for inactives: at the top dose activity change, negative = inhibition, most hits filed as inhibitors; actives 1.6% (n = 410,000); AID 624417, 2012; further: potency means the concentration at half of the fitted maximal effect; on the % scale 0 is the no-effect control and ±100 the full control effect; nearly all actives have a fitted effect of over 55% in size
Target sequence (P43220 whole entry, looked up): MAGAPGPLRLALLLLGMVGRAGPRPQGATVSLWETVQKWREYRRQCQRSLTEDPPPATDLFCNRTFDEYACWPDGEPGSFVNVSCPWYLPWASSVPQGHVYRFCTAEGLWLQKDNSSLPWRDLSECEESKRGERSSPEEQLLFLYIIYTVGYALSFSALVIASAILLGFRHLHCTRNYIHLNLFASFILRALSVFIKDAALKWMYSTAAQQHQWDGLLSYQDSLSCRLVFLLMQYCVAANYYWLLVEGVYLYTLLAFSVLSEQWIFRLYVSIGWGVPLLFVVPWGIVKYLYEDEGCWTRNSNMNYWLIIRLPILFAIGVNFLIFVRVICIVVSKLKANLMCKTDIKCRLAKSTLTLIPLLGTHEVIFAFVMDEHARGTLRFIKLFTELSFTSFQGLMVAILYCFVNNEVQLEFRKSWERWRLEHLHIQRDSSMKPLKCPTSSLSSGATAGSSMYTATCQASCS
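Inverse agonism was detected as reduced cAMP-driven luciferase luminescence after 24 h compound treatment. The cells were HEK293 clones expressing constitutively active human GLP-1R with the reporter. Reporter-only and GPR119 cell lines served as counterscreen controls.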
GLP-1R agonist: qHTS of GLP-1 Receptor Agonists | Potency, µM (series often up to 45.6 µM), for inactives: at the highest dose activation, usual class: activators | HEK293 GLP-1R CRE-luciferase, luminescence, 4-6 h; cells express a hypersensitive GLP-1R form | actives 0.007% (n = 380,000) | Glucagon-like peptide 1 receptor (Homo sapiens), P43220; further: potency means the concentration at half of the fitted maximal effect; % of control where 0% means no effect
* = called active by the depositor; i = inactive; ? = inconclusive; / = not tested or not shown; [ ] = another dose, or the depositor's remark. A selection: hits, their analogues and other compounds. The true share with any hit is near 2.8%. Unless noted, the call rests on the fitted dose curve; in most records, active means well fitted curve in the direction sought with a large enough effect; inconclusive means small, poorly fitted or top-dose-only effect, or another doubt; inactive means no such curve, though single readings can be large; an effect the other way counts as inactive or inconclusive.

SMILES	HEK293 tox	GLS inhibitor	hERG WT inh	KCNH2 3.1 block	GLP1R inv ag	GLP-1R agonist
COc1ccc(OC)c(-c2cc(C(=O)NC(C)c3ccccc3)no2)c1 (configuration not stated)	39.3%	7.5%	/	/	-8.7%	/
CCOC(=O)c1ccc(N2C(=O)CC(N3CCN(C/C=C/c4ccccc4)CC3)C2=O)cc1 (configuration not stated)	10.4%	13.6%	-83.7*	-101.1*	0.7%	-1.8%
COCc1nnc(NC(=O)C2CC(=O)N(CCc3ccc(F)cc3)C2)s1 (configuration not stated)	11.7%	3.1%	-3.4	-21.7	-15.9%	2.1%
Cc1c2cnn(CC(=O)NCc3ccc(F)cc3)c(=O)c2c(C)n1Cc1ccccc1Cl	-12.8%	0.3%	/	/	?	/
COc1cc(Cl)c(C)cc1NC(=O)CN1C(=O)C2CC=CCC2C1=O (configuration not stated)	4.1%	2.1%	-7.8	-14.7	?	-3.6%
Cc1cc(C)n(-c2nc3ccccc3nc2N2CCCCCC2)n1	50.1%	-5.9%	1.6	-15.5	6.31µM*	0.9%
Cc1noc(C)c1-c1ccc(C(=O)Nc2ccc(C(C)C)cc2)c2occc12	-7.4%	6.0%	/	/	4.47µM*	0.1%
CCc1ccc(N2C(=O)CC(c3cc(OC)ccc3OC)C3=C2COC3=O)cc1 (configuration not stated)	2.0%	-1.9%	/	/	-1.3%	-1.7%
O=S(=O)(c1ccc(Cl)cc1)c1nnn2c1nc(NCc1cccs1)c1sccc12	-25.4%	-4.2%	/	/	8.3%	/
CCOC(=O)c1ccc(Nc2ncnc3ccc(C)cc23)cc1	-5.8%	-0.4%	5.2	-3.2	?	4.6%
COC(=O)c1cc2sccc2n1CC(=O)Nc1cc(Cl)ccc1OC	-3.8%	7.3%	/	/	?	/
Cc1ccc(NC(=O)CNc2ccc(OC(C)C)cc2)c(C)c1	-10.1%	-8.7%	-3.0	-1.4	?	-7.8%
CC(C)(C)OC(=O)N(CCc1ccccc1)Cc1cccc(OCc2cccc(NC(=O)c3ccccc3)c2)c1	0.7%	37.6%	-4.9	1.7	10µM*	-2.6%
O=C(c1cc2cc(F)ccc2[nH]1)N(Cc1cccnc1)CC1CCCN(C2CCCCC2)C1 (configuration not stated)	?	-3.0%	-25.2	-108.9*	?	-0.1%
CCOC(=O)C1C(c2ccccc2)NC(=S)NC1(C)O (configuration not stated)	7.5%	2.82µM*	4.1	10.8	0.2%	-0.7%
Cc1ccc(-c2c(C(=O)Nc3ccc(F)c(F)c3)oc(=O)c3ccccc23)cc1	2.1%	-2.1%	/	/	-24.3%	/
c1ccc(C2CC(c3cccs3)=NN2c2ccccc2)cc1 (configuration not stated)	i	12.0%	1.5	3.6	10µM*	0.5%
O[C@H]1C[C@H](c2ccccc2)N(Cc2cccs2)C[C@@H]1n1cc(-c2ccc(F)cc2)nn1	-7.5%	-9.3%	0.3	-6.5	?	2.6%
COc1ccc(CNC(=O)C2(c3ccc(Cl)cc3)CC2)cc1	4.9%	4.4%	3.9	/	10µM*	31.8%
O=C(c1ccc(Br)cc1)c1cc([N+](=O)[O-])ccc1N1CCOCC1	?	3.5%	/	2.7	1.41µM*	24.4%
Nc1nc(N)c2[nH]cnc2n1	2.9%	1.6%	-3.9	-91.9*	8.7%	-2.9%
Clc1ccc2c(c1)c1cc(Cl)ccc1n2CN1CCOCC1	5.9%	-0.1%	17.1	3.1	5.01µM*	-4.4%
O=C1CCC[C@@H]2[C@H](Cc3ccccc3)[C@@H](O)C[C@@H]3CCN1[C@@H]32	-12.5%	-1.3%	3.7	-23.4	5.7%	-2.5%
CC(=O)c1cccc(NC(=O)C2CCN(S(=O)(=O)c3ccc4c(c3)CCCN4C(C)=O)CC2)c1	-11.3%	-0.2%	/	/	11.5%	/
CC(C)(C)OC(=O)N(CCc1ccccc1)Cc1ccc(OCc2cccc(NC(=O)C3CC3)c2)cc1	8.6%	-6.2%	0.7	-2.9	7.94µM*	-2.5%
SMILES	HEK293 tox	GLS inhibitor	hERG WT inh	KCNH2 3.1 block	GLP1R inv ag	GLP-1R agonist
O=C(Nc1ccc(Oc2ccccc2)cc1)C1CCN(c2c3c(nc4ncnn24)CCC3)CC1	?	6.8%	-13.4	-98.5*	-0.9%	-18.6%
Cc1cc(Cl)ccc1NNC(=O)c1c(C)noc1C	?	?	-1.7	19.0	1.41µM*	13.6%
COc1ccc(C(=O)COC(=O)CCCC(=O)NC2CCCCC2)cc1	-5.7%	-0.9%	-5.5	24.1	0.7%	1.4%
CCOC(=O)c1ccc(NC(=O)C(Cc2ccccc2)NS(=O)(=O)c2ccc(Br)s2)cc1 (configuration not stated)	1.4%	-10.4%	/	/	-3.3%	/
COC(=O)N/N=C(C)\C=C\c1ccco1	4.3%	-0.1%	/	10.9	5.6%	5.8%
COc1cc(NC(=O)c2cc(-c3ccco3)on2)c(OC)cc1Cl	3.5%	-3.3%	-26.0	-80.8*	5.2%	-13.6%
Cc1ccc(NC(=O)CN2C(=O)NC3(CCCCCC3)C2=O)cc1Cl	?	-0.3%	-5.8	0.9	?	0.1%
COc1ccc(N2CCN(c3oc(COc4ccccc4)nc3C#N)CC2)cc1	1.9%	10.6%	13.4	-25.5	2.82µM*	3.9%
CCn1c(SCC(=O)N2c3ccccc3Sc3ccccc32)nc2c1c(=O)n(C)c(=O)n2C	0.6%	-2.1%	-12.1	9.2	0.0%	0.9%
O=C(Nc1cc(S(=O)(=O)N2CCOCC2)ccc1N1CCOCC1)c1cccs1	-16.8%	10.4%	15.9	16.2	9.1%	11.5%
C=CC[C@]12CC=CC(=O)[C@@]1(O)O[C@H](c1ccc(OC)c(OC)c1)[C@H]2C	-25.1%	-3.6%	-11.6	-1.4	11.2µM*	-0.3%
NS(=O)(=O)c1ccc(CNC(=O)C2(c3ccc(Cl)cc3)CC2)cc1	-2.1%[7.66 µM]	3.2%	4.1	6.3	11.7%[7.66 µM]	2.0%
Cc1ccc(OCC(O)CNC(C)c2ccccc2)cc1C (configuration not stated)	20.1%	11.2%	-3.2	-1.5	5.01µM*	0.9%
CCOc1ccc2c(ccc(/C=C/c3cc(C)c4cccnc4c3O)[n+]2C)c1	11.2µM*	-5.7%	23.2	-8.5	?	-30.2%
O=C(Nc1ccccc1Oc1ccccc1)c1cc([N+](=O)[O-])ccc1Cl	3.7%	-13.0%	6.1	16.4	4.47µM*	12.0%
